# Screening data as filed in PubChem BioAssay.
# Shown are actives, neighbours in structure and some others; about 8.1% of the full set was active somewhere.
# Shh pathway inh: Sonic Hedgehog pathway inhibition. Shh-LIGHT2 Gli-luciferase reporter, 30 h. inhibition, % (test concentration not listed). 22,000 tested, 2.1% active;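 active = mean inhibition across valid replicates above about 65%, limit read from the data; inconclusive = mean under the limit, yet half or more replicates past it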;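 note: pathway switched on by Shh-conditioned medium diluted 1 in 25 in low serum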
# MITF inh: inhibitors of MITF | TRPM1 promoter luciferase, luminescence, 24 h | inhibition, % (concentration not given with the values) | 37,000 tested, 0.28% active; in the data active = inhibition above about 85%; inconclusive = no clear call, values can overlap the other calls; inactive = below about 68%;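 note: human melanocyte line stably carrying TRPM1 promoter luciferase reporter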
# NOMO-1 viab: STK33 inhibitor candidate reducing NOMO-1 cell viability; NOMO-1 AML viability, CellTiter-Glo luminescence, 72 h; inhibition, % (concentration not given with the values); 37,000 tested, 7.5% active; AID 2330; in the data active = inhibition above about 80%; inconclusive = no clear call, values can overlap the other calls
# The depositor's hits bear a star; ? = inconclusive; nt = no result given; ! = not confirmed by another sample.
SMILES,Shh pathway inh,MITF inh,NOMO-1 viab
CCC(C)[C@H]1C(=O)O[C@H](C(C)C)C(=O)N(C)[C@@H](C(C)CC)C(=O)O[C@H](C(C)C)C(=O)N(C)[C@@H](C(C)CC)C(=O)O[C@H](C(C)C)C(=O)N1C (stereo not given in full),103.9*,96.1*,119.2*
FC(F)(F)c1ccc2c(c1)N(CCCN1CCN(CCCl)CC1)c1ccccc1S2,66.4*,18.0,98.7*
Fc1ccc(C(OCCN2CCN(CCCc3ccccc3)CC2)c2ccc(F)cc2)cc1,67.0*!,6.8,102.6*
CC[C@@]12CCCN3CC[C@]4(c5cccc(OC)c5N(C(C)=O)[C@@H]4CC1)[C@H]32,-9.4,-1.7,21.6
CCOP(=S)(OCC)SCSP(=S)(OCC)OCC,-2.1,13.9,6.3
CC1(C)C(C(=O)Nc2ccccc2C(F)(F)F)C1(C)C,-37.3,-11.5,8.3
COC1CC(OC2C(C)OC(OC3C(C)OC(OC4C(C)OC(O[C@H]5CC[C@@]6(C)C(=CC[C@]7(O)C6CC(OC(=O)c6ccccc6)[C@@]6(C)[C@]7(O)CC[C@@]6(O)C(C)=O)C5)CC4OC)CC3OC)CC2OC)OC(C)C1O (stereo not given in full),-48.2,35.4,119.5*
CN1C[C@H](CNC(=O)OCc2ccccc2)C[C@@H]2c3cccc4c3c(cn4C)C[C@H]21,50.0,14.9,103.9*
COc1cc2c(cc1O)[C@@H]1Cc3ccc(OC)c(O)c3CN1CC2,-8.9,28.2,108.1*
C[C@H]1C(=O)O[C@@H]2CCN3CC=C(COC(=O)[C@](C)(O)[C@]1(C)O)[C@H]23,-36.6,7.5,0.0
Oc1ccc(C2(c3ccc(O)cc3)CCCCC2)cc1,-21.8,10.8,26.9
Clc1ccc(C2CC3CCC2N3)cn1 (stereo not given),-40.4,-7.1,11.5
C[C@@H]1CN(C2CCC(C#N)(c3ccc(F)cc3)CC2)CC[C@]1(C(=O)O)c1ccccc1 (stereo not given in full),-8.5,8.8,-13.3
C=C[C@H]1CN2CC[C@H]1C[C@@H]2[C@H](O)c1ccnc2ccccc12,-9.8,-12.8,-28.9
COc1cc2c(cc1O)C1Cc3ccc(OC)c(O)c3CN1CC2 (stereo not given),-6.8,4.2,117.1*
CC(O)CNCCNc1ccc([N+](=O)[O-])c2cccnc12 (stereo not given),nt,30.8,13.3
O=C(NC(=O)c1c(F)cccc1F)Nc1cc(Cl)c(OC(F)(F)C(F)C(F)(F)F)cc1Cl (stereo not given),14.5,-0.8,18.3
CNC(C)[C@H](O)c1ccccc1 (stereo not given in full),-25.4,-4.7,2.3
C/C(CC(c1ccccc1)c1c(O)c2ccccc2oc1=O)=N/O (stereo not given),nt,3.2,-7.8
CCNC(=O)[C@H]1O[C@@H](n2cnc3c(N)ncnc32)C(O)[C@H]1O (stereo not given in full),42.4,-1.0,0.9
CCC(C)C1NC(=O)C2CCCN2C(=O)C(CC(C)C)OC(=O)CCNC(=O)C(C)N(C)C(=O)C(C(C)C)N(C)C1=O (stereo not given),58.5,-46.7,106.0*
COC[C@H]([C@@H](O)[C@@H](O)C(=O)NCC[C@@H](C)c1nc(/C=C/C[C@H]2OC3(C[C@H](O)[C@H]2C)OC([C@@H](C[C@@H](O)[C@@H](C)[C@@H](O)[C@@H](C)/C=C(C)/C(C)=C/C=C/C(C)=C\C#N)OC)[C@@H](OP(=O)(O)O)C3(C)C)co1)N(C)C (stereo not given in full),105.3*,65.1,138.6*
CCN(CC)C(=O)N[C@@H]1C[C@@H]2c3cccc4[nH]cc(c34)C[C@H]2N(C)C1,-32.6,-14.6,13.8
COC[C@H]1OC(=O)c2coc3c2[C@@]1(C)C1=C(C3=O)[C@@H]2CCC(=O)[C@@]2(C)C[C@H]1OC(C)=O,-11.6,39.4,89.8*
N#CC(C#N)=Cc1ccc(O)c(O)c1,?,1.3,36.0
SMILES,Shh pathway inh,MITF inh,NOMO-1 viab
O=C1NC(=O)C(CCc2ccncc2)(CCc2ccncc2)C(=O)N1c1ccccc1F,nt,3.7,-6.5
CCC1CC2CC3(C(=O)OC)c4[nH]c5ccc(OC)cc5c4CCN(C2=O)C13 (stereo not given),0.5,9.1,30.8
O=C1CC=C2C3CC4N(CCC45c4ccccc4N1C25)C/C3=C/CO (stereo not given),16.2,6.5,6.7
C/C=C1/C[N+]2(C)CCC34C(=C(C=O)[C@H]1C[C@@H]32)Nc1ccccc14 (stereo not given in full),14.0,-0.1,15.7
COC(=O)C12CC3CC(C(C)O)C1N(CCc1c2[nH]c2ccc(OC)cc12)C3 (stereo not given),14.1,8.9,29.7
COC(=O)c1c(C)n(CCCOC(C)C)c2c1cc(O)c1ccccc12,nt,13.4,3.9
COC[C@H]1OC(=O)c2coc3c2[C@@]1(C)C1=C(C3=O)C2CCC(=O)[C@@]2(C)C[C@H]1OC(C)=O (stereo not given in full),?,17.8,?
C=CC(C)(C)[C@]12C=C(OC)C(=O)N3/C(=C/c4cnc[nH]4)C(=O)N[C@@]31N(OC)c1ccccc12,-4.3,11.5,101.2*
C=C(C)C1Cc2c(ccc3c(=O)c4c(oc23)COc2cc(OC)c(OC)cc2-4)O1 (stereo not given),?,5.6,-8.9
C/C=C1/CN2C3Cc4c([nH]c5ccc(O)cc45)C2(O)CC1C3CO (stereo not given),12.0,1.0,19.7
OC[C@H]1O[C@@H](Oc2c[nH]c3ccc(Br)c(Cl)c23)[C@H](O)[C@@H](O)[C@H]1O,2.6,24.9,41.5
CCOC(=O)CN1C(=O)C2(C(C(=O)OCC)=C(N)OC3=C2C(=O)CC(C)(C)C3)c2ccccc21 (stereo not given),29.1,16.3,2.3
Nc1ccc(CCN2CCN(c3cccc(C(F)(F)F)c3)CC2)cc1,42.4,7.2,47.5
C=CCN1C(=O)/C(=C/c2cc(C)n(-c3ccccn3)c2C)C(=O)NC1=S,-8.8,-11.1,111.0*
O=c1c2ccccc2[nH]c(=S)n1-c1ccc(Cl)c(Cl)c1,-22.9,-7.3,29.3
CC(C)(C)c1cc(C=C(C#N)C#N)cc(C(C)(C)C)c1O,104.3*,87.8*,97.4*
CC[C@H]1CN2CCc3cc(OC)c(OC)cc3[C@@H]2C[C@@H]1C[C@H]1NCCc2cc(O)c(OC)cc21,85.9*,88.1*,119.7*
COc1cc(C2c3cc4c(cc3CC3COC(=O)C32)OCO4)cc(OC)c1OC (stereo not given),80.0*,47.9,118.4*
COC(=O)[C@@]1(O)C[C@@H]2O[C@@]1(C)n1c3ccccc3c3c4c(c5c6ccccc6n2c5c31)C(=O)NC4,60.3,28.0,123.6*
O=C(O)c1nn(Cc2ccc(Cl)c(Cl)c2)c2ccccc12,18.6,7.0,2.1
CCOP(=S)(OCC)SCn1c(=O)oc2cc(Cl)ccc21,14.2,17.2,25.5
COc1cc([C@@H]2c3cc4c(cc3[C@H](OC(C)=O)[C@H]3COC(=O)[C@@H]23)OCO4)cc(OC)c1OC,8.1,37.2,108.1*
O=c1c2ccccc2nc(CSc2ccccn2)n1-c1ccccc1Cl,nt,-4.2,5.6
